The whole screen tested about 55,000 sequences, of which about 5,800 (11%) were called active. Rule as the data show it: active = GI50 up to about 1.1 µM and inactive = higher. The sample as a whole holds a higher share of actives than the screen did. Entries with a potency or affinity are not part of this list.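 The compound was tested at five concentrations on cells cultured in 96-well plates, with a 48-hour exposure period. The concentration for 50% growth inhibition is given as GI50.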
Test system: CCRF-CEM
Assay: NCI tumour cell line growth inhibition, 48 h

| Substance | GI50 [nM] |
| --- | --- |
| [Bis(aminomethyl)tetramethylenesilane]dichloropaltinum(II), CHEMBL2146205 | 1560 |
| mu-(1,7-nanodiamine-N,N')bis-(cis-aminedichloroplatimum (II)), CHEMBL2146215 | 925 |
| [Bis(aminomethyl)dimethylsilane]dichloroplatinum (II), CHEMBL2146201 | 3660 |
| [Bis(aminomethyl)pentamethylenesilane]dichloropaltinum(II), CHEMBL2146202 | 202 |
| [Bis(aminomethyl)diethylsilane]tetrachloroplatinum(IV), CHEMBL2146203 | 283 |
| [Bis(aminomethyl)pentamethylenesilane]tetrachloropaltinum(IV), CHEMBL2146204 | 95.3 |
| ACRIFLAVINE HYDROCHLORIDE, CHEMBL5219995 | 233 |
| CISPLATIN, CHEMBL11359 | 1120 |
| [Bis(aminomethyl)tetramethylenesilane]tetrachloropaltinum(IV), CHEMBL2146189 | 246 |
| [Bis(aminomethyl)ethylmethylsilane]tetrachloroplatinum(IV), CHEMBL2146192 | 381 |
| [Bis(aminomethyl)dimethylsilane]tetrachloroplatinum(IV), CHEMBL2146190 | 805 |
| cis-Bis[[(trimethylsilyl)methyl]amino]tetrachloroplatinum(IV), CHEMBL2146191 | 1230 |

From ChEMBL document CHEMBL1201862, “PubChem BioAssay data set” (2004)
